Experiment [1] has as its target Lysosomal acid glucosylceramidase (Homo sapiens) (UniProt P04062). The experiment can be described thus: Glucocerebrosidase-p2 (AID 348; in the data active means potency below about 10 µM; further: potency means the concentration at half of the fitted maximal effect). The note with it: purified GBA, blue fluorogenic substrate, 40 min. An outline of the steps:
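Compounds titrated from 0.6 nM upwards against 0.2 nM enzyme in pH 5.9 citric acid/KH2PO4, taurocholate, tween-20; blue fluorogenic substrate 80 uM, 40 min room temperature, stopped and read Ex 365/Em 440 for AC50.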

A short description of experiment [2]: AP1 Signaling Pathway (AID 357). Further: on the % scale 0 is the no-effect control and ±100 the full control effect. The note with it: ME-180 AP-1-bla reporter, EGF-induced, beta-lactamase ratio, 5 h; at 7.69 µM (top of the series) unless noted. An outline of the steps:
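ME-180 cells with beta-lactamase reporter under AP-1 response element, stimulated with EC50 EGF; compounds tested in titration series, 5 h at 37 °C. CCF4 substrate added 2.5 h at room temperature; 460/530 nm emission ratio gave %activity and AC50.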

For experiment [3], the target named is Cytochrome P450 1A2 (Homo sapiens) (UniProt P05177). Nature of the experiment: p450-cyp1a2 (AID 410; calls by dose curve; further: potency means the concentration at half of the fitted maximal effect;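 on activity change, negative = inhibition: -100% = full effect of reference inhibitor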). To be noted: recombinant CYP1A2, luciferin-ME demethylation, luminescence; series mostly up to 11.4 µM. Summed up: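 Luminescent readout of luciferin formed from Luciferin-ME by human CYP1A2; data normalized against complete inhibition by 57 uM furafylline. Enzyme 20nM, substrate 100uM at Km, 100mM KPO4 buffer, 60 min reaction at room temperature.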

The nature of experiment [4]: NFAT Signaling Pathway (AID 444).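 Further: carbachol stimulus at about its EC50 of 1 µM final; on the % scale 0 is the no-effect control and ±100 the full control effect.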 The note with it: Jurkat NFAT-bla M1, carbachol, beta-lactamase ratio, 5 h; at 7.69 µM (top of the series) unless noted. Summed up:
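Jurkat cells with NFAT-driven β-lactamase reporter and co-expressed M1 receptor, stimulated with carbachol (final 1 uM, ~EC50), compound titration, 5 h at 37 °C. CCF4 loaded 1 h at RT; 460/530 nm ratio gave %activity and AC50.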

Experiment [5] is described as follows: Stat Signaling Pathway (AID 446).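 Further: ME-180 cervical cancer cells given 40 pM IL-6 alongside compound; SIE-controlled beta-lactamase reporter measured as 460/530 nm FRET emission ratio; on the % scale 0 is the no-effect control and ±100 the full control effect.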 The note with it: ME-180 (cervical carcinoma) SIE beta-lactamase reporter, IL-6 stimulated, 5 h; at 7.69 µM (top of the series) unless noted. Summed up:
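IL-6/STAT signaling read in ME-180 cells via an SIE beta-lactamase reporter. Stimulus was 40 pM IL-6 (its AC50) for 5 hrs, so both activation and inhibition register.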

For experiment [6], the target named is Glucocorticoid receptor (Homo sapiens) (UniProt P04150). The experiment can be described thus: GR-GFP Redistribution (AID 450;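 active means compounds whose dose series gives a full or clear partial fitted curve of increased nuclear translocation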; further: potency means the concentration at half of the fitted maximal effect). The note with it: U2OS GR-GFP nuclear translocation, laser cytometry, 2 h.
Experiment [7] has the same target. The experiment can be described thus: GR-EFC Redistribution (AID 451; calls by dose curve; further: potency means the concentration at half of the fitted maximal effect). The note with it: CHO-K1 GR-EFC translocation, beta-gal luminescence, 2 h. Summed up:
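CHO-K1 cells expressing nuclear EA and GR-ED fragments of b-gal; compounds titrated up to 46 uM final, 2 h at 37 C. GR nuclear translocation read as complemented b-gal luminescence after 1 h RT detection.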

Experiment [8] concerns the target Mitogen-activated protein kinase 10 (Mus musculus) (UniProt Q61831). The experiment can be described thus: JNK3 AlphaScreen Assay (AID 530).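 Further: kinase came from lysate of stimulated human HepG2 cells; signal reports phosphorylation of biotinylated GST-cJun 1-79 at Ser73 with 10 µM ATP; on the % scale 0 is the no-effect control and ±100 the full control effect.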 The note with it: JNK3 lysate, c-Jun phosphorylation; series mostly up to 57.1 µM. Summed up: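 Pre-activated (IL-1β/TNFα) JNK3 in HepG2 lysates phosphorylates biotin-GST-cJun(1-79), 10 uM ATP; anti-phospho-cJun(Ser73) AlphaScreen read at room temperature, pH 7.6 Tris buffer. Compounds pre-incubated 15 min as titrations.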
A general note: Bead proximity is the source of the signal in Alpha formats.

The target in experiment [9] is 3',5'-cyclic-AMP phosphodiesterase 4B (Homo sapiens) (UniProt Q07343). Nature of the experiment: qHTS Assay for Inhibitors of PDE-IV (AID 607; active means well fitted activation curve with a large enough effect in the main read-out, with a control signal flat, not every such curve was filed as active; further: % of control where 0% means no effect). To be noted: HEK293 ACTOne CNG channel cells, membrane potential fluorescence; series mostly up to 22.9 µM. Summed up: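 Live HEK293 cells with a modified cyclic nucleotide-gated (CNG) channel report intracellular cAMP via membrane-potential dye fluorescence (ex 535/em 590 nm). Endogenous PDE-IV was targeted. Compounds were tested at up to 22.9 uM final; RO 20-1724 100 uM served as control.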
On the technique in general: Quantitative high-throughput screening tests each substance at several concentrations.

Experiment [10] has as its system HIV-1 nucleocapsid protein NCp7 (binding to TG oligonucleotide). The experiment can be described thus: HIV Nucleocapsid (AID 346; call rule not given here;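 further: potency means the concentration at half of the fitted maximal effect; potency is for inhibitors that block NC binding and lower polarization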). To be noted: HIV-1 NC / fluorescein-TGTGTGTG probe, fluorescence polarization. Summed up: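 Fluorescence polarization readout: labelled TG4xF oligo (10 nM) with 100 nM nucleocapsid protein, high-salt (250mM NaCl) Hepes pH 7.5 buffer containing zinc and fresh reducing agents. Compounds added by pin tool; incubation 1 hr, room temperature.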
In general terms: Polarisation of emitted light reports the rotation of a fluorescent probe.

Experiment [11] concerns the target Cytochrome P450 2C19 (Homo sapiens) (UniProt P33261). The experiment can be described thus: qHTS Assay for Inhibitors and Substrates of Cytochrome P450 2C19 (AID 899; active means well fitted inhibition curve with a large enough effect; further: on the % scale 0 is the no-effect control and ±100 the full control effect; nearly all actives have a fitted effect of over 60% in size). The note with it: recombinant CYP2C19, luciferin-H EGE luminescence; series mostly up to 11.4 µM. An outline of the steps:
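5 nM human CYP2C19 with 10uM Luciferin-H EGE (at KM) in 50mM KPO4, compound preincubated 10 min at 37C, then NADPH regeneration for 60 min at 37C. Luciferin read by luminescence after detection reagent; normalized to 57uM ketoconazole as full inhibition.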

Data on 20 compounds can be found in PubChem BioAssay (NCATS).

Values without a mark were called inactive. Records with an inconclusive call do not appear. Activity calls are given as the source filed them. Unless noted, the call rests on the fitted dose curve; in most records, active means well fitted curve in either direction with a large enough effect (not every such curve was filed as active); inconclusive means small, poorly fitted or top-dose-only effect, or another doubt; inactive means flat fitted curve, though single readings scatter.

Chain of Glucocorticoid receptor (Homo sapiens) (P04150 whole entry, looked up): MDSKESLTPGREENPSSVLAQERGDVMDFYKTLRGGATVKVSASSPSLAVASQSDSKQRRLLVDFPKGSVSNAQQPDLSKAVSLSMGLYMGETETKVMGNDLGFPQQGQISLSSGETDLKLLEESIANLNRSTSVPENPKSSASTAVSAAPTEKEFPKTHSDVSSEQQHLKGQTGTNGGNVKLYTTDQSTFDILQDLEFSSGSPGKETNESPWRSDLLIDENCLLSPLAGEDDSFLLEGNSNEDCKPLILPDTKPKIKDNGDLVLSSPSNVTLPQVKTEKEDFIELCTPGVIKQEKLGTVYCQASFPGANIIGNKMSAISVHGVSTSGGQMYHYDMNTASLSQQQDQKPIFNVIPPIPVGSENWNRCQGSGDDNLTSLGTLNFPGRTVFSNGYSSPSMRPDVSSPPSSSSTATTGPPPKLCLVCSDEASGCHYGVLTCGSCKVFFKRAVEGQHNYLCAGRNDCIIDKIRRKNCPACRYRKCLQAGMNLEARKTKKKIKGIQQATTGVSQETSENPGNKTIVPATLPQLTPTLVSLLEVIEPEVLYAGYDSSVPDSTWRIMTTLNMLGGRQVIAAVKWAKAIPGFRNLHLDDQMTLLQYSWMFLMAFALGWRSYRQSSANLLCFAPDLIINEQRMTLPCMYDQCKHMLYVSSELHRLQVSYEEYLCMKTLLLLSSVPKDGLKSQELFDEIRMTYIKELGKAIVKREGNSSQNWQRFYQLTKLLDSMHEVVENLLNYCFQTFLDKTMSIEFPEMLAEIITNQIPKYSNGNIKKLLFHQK
Chain of Lysosomal acid glucosylceramidase (Homo sapiens) (P04062 whole entry, looked up): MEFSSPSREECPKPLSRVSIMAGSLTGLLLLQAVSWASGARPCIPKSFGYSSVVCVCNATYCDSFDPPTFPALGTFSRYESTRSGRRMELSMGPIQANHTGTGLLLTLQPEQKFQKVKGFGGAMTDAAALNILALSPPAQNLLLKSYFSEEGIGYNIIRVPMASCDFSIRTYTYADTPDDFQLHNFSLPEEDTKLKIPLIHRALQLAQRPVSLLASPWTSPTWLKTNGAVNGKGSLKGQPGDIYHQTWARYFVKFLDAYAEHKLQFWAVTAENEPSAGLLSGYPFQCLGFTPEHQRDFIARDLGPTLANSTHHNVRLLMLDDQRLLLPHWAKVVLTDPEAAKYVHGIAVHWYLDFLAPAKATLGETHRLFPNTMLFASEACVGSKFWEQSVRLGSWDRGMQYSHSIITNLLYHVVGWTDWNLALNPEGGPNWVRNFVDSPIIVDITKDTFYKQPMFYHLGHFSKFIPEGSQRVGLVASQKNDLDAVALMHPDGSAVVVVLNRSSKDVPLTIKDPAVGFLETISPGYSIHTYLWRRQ
Chain of 3',5'-cyclic-AMP phosphodiesterase 4B (Homo sapiens) (Q07343 whole entry, looked up): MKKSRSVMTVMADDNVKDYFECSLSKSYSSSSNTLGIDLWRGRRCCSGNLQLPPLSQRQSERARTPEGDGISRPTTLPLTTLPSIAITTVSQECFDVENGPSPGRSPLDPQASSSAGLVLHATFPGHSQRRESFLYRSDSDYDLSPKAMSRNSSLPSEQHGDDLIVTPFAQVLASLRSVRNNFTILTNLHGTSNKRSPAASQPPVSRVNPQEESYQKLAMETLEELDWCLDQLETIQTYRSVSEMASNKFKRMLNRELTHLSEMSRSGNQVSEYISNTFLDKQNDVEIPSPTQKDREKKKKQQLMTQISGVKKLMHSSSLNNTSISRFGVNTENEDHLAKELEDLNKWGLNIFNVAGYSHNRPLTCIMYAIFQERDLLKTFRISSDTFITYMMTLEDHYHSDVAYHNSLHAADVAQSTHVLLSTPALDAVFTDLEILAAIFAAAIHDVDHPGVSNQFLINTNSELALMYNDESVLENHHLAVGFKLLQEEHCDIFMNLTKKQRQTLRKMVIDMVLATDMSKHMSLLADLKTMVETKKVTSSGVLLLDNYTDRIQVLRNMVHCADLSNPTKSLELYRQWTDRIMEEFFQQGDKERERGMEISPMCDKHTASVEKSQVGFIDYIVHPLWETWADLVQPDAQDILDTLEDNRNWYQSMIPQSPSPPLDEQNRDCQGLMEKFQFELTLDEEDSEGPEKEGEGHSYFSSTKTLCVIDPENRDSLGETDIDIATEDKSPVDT
Chain of Cytochrome P450 1A2 (Homo sapiens) (P05177 whole entry, looked up): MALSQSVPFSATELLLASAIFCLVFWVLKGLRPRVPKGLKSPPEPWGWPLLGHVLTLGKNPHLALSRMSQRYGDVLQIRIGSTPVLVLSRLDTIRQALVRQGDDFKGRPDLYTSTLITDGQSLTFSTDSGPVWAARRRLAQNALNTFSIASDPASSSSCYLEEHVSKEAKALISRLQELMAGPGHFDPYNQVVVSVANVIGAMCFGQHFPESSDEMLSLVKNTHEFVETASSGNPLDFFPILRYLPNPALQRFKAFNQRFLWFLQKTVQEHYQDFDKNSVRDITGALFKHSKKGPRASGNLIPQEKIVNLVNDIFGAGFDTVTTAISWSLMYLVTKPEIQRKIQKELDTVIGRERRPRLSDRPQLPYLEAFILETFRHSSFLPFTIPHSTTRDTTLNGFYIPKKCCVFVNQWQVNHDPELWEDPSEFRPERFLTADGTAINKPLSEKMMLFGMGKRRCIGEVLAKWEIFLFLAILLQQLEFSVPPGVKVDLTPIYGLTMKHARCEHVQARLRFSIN
Chain of Cytochrome P450 2C19 (Homo sapiens) (P33261 whole entry, looked up): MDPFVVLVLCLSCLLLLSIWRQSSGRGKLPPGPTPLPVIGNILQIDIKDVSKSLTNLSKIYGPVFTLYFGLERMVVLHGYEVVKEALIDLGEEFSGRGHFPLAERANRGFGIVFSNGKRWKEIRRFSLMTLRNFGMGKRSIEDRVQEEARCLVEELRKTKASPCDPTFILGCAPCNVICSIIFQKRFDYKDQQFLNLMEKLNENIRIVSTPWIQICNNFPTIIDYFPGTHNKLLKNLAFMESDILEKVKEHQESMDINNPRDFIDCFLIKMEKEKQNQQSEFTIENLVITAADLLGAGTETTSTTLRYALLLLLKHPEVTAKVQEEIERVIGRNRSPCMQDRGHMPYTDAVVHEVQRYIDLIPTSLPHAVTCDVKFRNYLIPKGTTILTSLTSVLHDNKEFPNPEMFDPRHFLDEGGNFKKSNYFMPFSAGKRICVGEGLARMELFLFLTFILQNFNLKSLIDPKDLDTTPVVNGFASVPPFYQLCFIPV

As for `NCCc1c[nH]c2ccc(OC(=O)C(=O)O)cc12`, the Potency in [1] is over 11.4 µM; in experiment [3], 2.51 µM (active); in [6], over 46 µM; in experiment [7], over 9.22 µM. Moreover, the activity change, negative = inhibition is 9.07% in experiment [2], 6.17% in [4] and 8.58% [at 11.4 µM] in experiment [8]. In addition, the activity, negative = inhibition in [5] was 10.1%. Also, the compound was classed as inactive in experiment [9].
With `CN(C)CCCc1c[nH]c2ccccc12`, the Potency was over 11.4 µM in experiment [1], over 46 µM in experiment [6] and over 9.22 µM in [7]. For the same compound, the figures for the activity change, negative = inhibition in experiment [2], in experiment [4] and in experiment [8] were -7.94%, -13% and 3.98% [at 11.4 µM], respectively. Further, the Potency entry in experiment [3] was “inactive”. For the same compound, the activity, negative = inhibition in experiment [5] is 1.91%. Also, the outcome in experiment [9] was inactive.
Consider `NC(CCl)=N[C@H]1CN2CCC1CC2`, for which the values for the Potency in experiment [1], in experiment [6] and in [7] were over 11.4 µM, over 46 µM and over 9.22 µM, respectively. Further, the activity change, negative = inhibition is 5.68% in [2], 1.17% in experiment [4] and 1.59% [at 11.4 µM] in experiment [8]. Also, the Potency entry in experiment [3] was “inactive”. For the same compound, the activity, negative = inhibition in [5] is 13.9%. Besides, in experiment [9], the outcome was inactive.
In the case of `COc1ccc(CNc2cc(-c3cccc(C#N)c3)ncn2)c(OC)c1`, the Potency in experiment [10] is over 20 µM.
Still for that read-out and setting: to `Cc1nc2cnc(N(C)C)nc2n(-c2ccccc2)c1=O` belongs over 4 µM; to `CNc1cc(-c2c(C)noc2C)ncn1`, over 20 µM.
For `O=C(O)[C@@H](Br)[C@H](Br)C(=O)O`, the Potency is over 11.4 µM in [1], over 46 µM in experiment [6] and over 9.22 µM in [7]. Moreover, the activity change, negative = inhibition in [2] is -8.85%; in [4], 12.2%; in experiment [8], -1.13% [at 11.4 µM]. Moreover, the Potency entry in [3] was “inactive”. For the same compound, in experiment [5], the activity, negative = inhibition is 3.93%. Moreover, the compound was classed as inactive in [9].
As for `COc1ccccc1CNc1ncnc2ccc(-c3ccccc3C#N)cc12`, in experiment [10], the Potency is over 20 µM.
As for `O=C(O)Cc1ccc([N+](=O)[O-])cc1[N+](=O)[O-]`, the Potency in [1] was over 11.4 µM; in experiment [3], 3.98 µM (active); in experiment [6], over 46 µM; in experiment [7], over 9.22 µM. Further, the results for the activity change, negative = inhibition in experiment [2], in experiment [4] and in [8] were -0.903%, -1.68% and 4.4% [at 11.4 µM], respectively. The activity, negative = inhibition in [5] was 5.17%. In experiment [9], the compound was called inactive.
For the compound `O=C(Oc1ccccc1)N1CCC[C@@]2(CCN(Cc3nccs3)C2)C1`, the figures for the Potency in [10], in experiment [1] and in experiment [7] were over 20 µM, over 11.4 µM and over 46 µM, respectively. Further, the activity change, negative = inhibition is -15.6% in [2] and -0.597% in experiment [4]. The activity, negative = inhibition in [5] is -14.8%. The Potency entry in experiment [8] is “inactive”. The compound was called inactive in experiment [9].
Take `C[C@H](Br)C(=O)N[C@H](CO)C(=O)O`: the Potency was over 11.4 µM in experiment [1], over 46 µM in experiment [6] and over 9.22 µM in experiment [7]. Besides, the activity change, negative = inhibition was -6.82% in [2], 5.22% in experiment [4] and 0.572% [at 11.4 µM] in experiment [8]. Also, the Potency entry in [3] is “inactive”. Besides, the activity, negative = inhibition in [5] is -2.06%. In addition, the result in [9] was inactive.
With `CNc1nc(-c2c(C)noc2C)nc2ccccc12`, the Potency in experiment [10] is over 20 µM.
With `Cn1cc(-c2nc3cncnc3n(C3CC3)c2=O)c2ccccc21`, the Potency in experiment [10] was over 20 µM.
Same read-out and setting: then `Cc1cccc(CNc2ccnc(-c3ccccc3Cl)n2)c1`, with over 20 µM; and `COc1cccc(Nc2ncc3nc(C)c(=O)n(C[C@H]4CCCO4)c3n2)c1`, with over 20 µM.
For the compound `CC(C)(C)C(=O)CP(=O)(O)O`, the Potency is over 11.4 µM in experiment [1], over 46 µM in experiment [6] and over 9.22 µM in [7]. For the same compound, the values for the activity change, negative = inhibition in experiment [2], in [4] and in [8] were 11.4%, -0.88% and 5.32% [at 11.4 µM], respectively. For the same compound, in [3], the Potency entry is “inactive”. Further, in experiment [5], the activity, negative = inhibition is -5.75%. In addition, in experiment [9], the result was inactive.
Take `COc1cccc(-c2nccc(NC3CCNCC3)n2)c1`: the Potency in [10] was over 20 µM.
Regarding `c1csc(CN2CCCC3(CCNCC3)C2)n1`, the Potency in experiment [10] is over 20 µM; in experiment [1] it was over 11.4 µM; in experiment [7], over 46 µM. Further, the values for the activity change, negative = inhibition in experiment [2] and in [4] were 10.8% and -10.2%, respectively. Also, the Potency entry in experiment [3] and in [8] was “inactive” in each case. The activity, negative = inhibition in experiment [5] was -5.01%. Besides, the result in experiment [9] was inactive.
On to `O=C(O)CS(=O)(=O)C(c1ccccc1)c1ccccc1`, for which the Potency in experiment [1] is over 11.4 µM; in experiment [6] it was over 46 µM; in experiment [7], over 9.22 µM. Also, the activity change, negative = inhibition in experiment [2] is -6.22%; in experiment [3], -15.7% [at 2.29 µM]; in experiment [4] it was -2.65%; in experiment [8] it was 1.62% [at 11.4 µM]. Moreover, the activity, negative = inhibition in experiment [5] is 3.8%. Moreover, the call in [9] was inactive. In addition, the Potency entry in [11] is “inactive”.
With `O=C(NCP(=O)(O)O)c1cccnc1`, the Potency in experiment [1] is over 11.4 µM; in experiment [6], over 46 µM; in [7], over 9.22 µM. Moreover, the activity change, negative = inhibition was 23.1% in experiment [2], 5.87% in [4] and 0.703% [at 11.4 µM] in experiment [8]. The Potency result in [3] is “inactive”. In experiment [5], the activity, negative = inhibition was 4.58%. Besides, in experiment [9], the outcome was inactive.
